For 55 compounds, INHIBITION results are on record in ChEMBL document CHEMBL4513216, “Probing the Open Global Health Chemical Diversity Library for Multistage-Active Starting Points for Next-Generation Antimalarials” (ACS Infect Dis, 2020).

Hit rate of the full screen: of about 69,000 compounds, about 8,600 (12%) showed an effect of 50% or more. The full list was thinned out, with strong results kept by preference.

This assay has as its system Plasmodium berghei. The assay is described as follows: Screen against P. berghei liver stage (PbLuc), transformed with Luciferase, at 10uM. Type of assay: functional, HepG2. The note with it: tested at 10 uM.
Take `Cc1ccc(NC(=O)N2CCN(Cc3ccccn3)CC2)cc1Cl`: the INHIBITION worked out at 42.1%.

In the case of `O=C(c1ccsc1)N1CCOC2(CCN(Cc3cccnc3)CC2)C1`, the INHIBITION stood at -9.67%.

Turning to `Cc1cccc(CN2CCCC3(Cc4ccccc4CNC3=O)C2)n1` (stereo not given), the INHIBITION is 9.32%.

For `O=C(O)c1cccnc1N1CCN(Cc2ccc(F)cc2)C(CCO)C1` (stereo not given), the INHIBITION is listed as 68.6%.

Turning to `O=C(NC1CCOCC1)c1cccc(C2CCCNC2)c1` (stereo not given), the INHIBITION is listed as 27.7%.

As for `Nc1nccc(C2CCN(CCO)C2)n1` (stereo not given), the INHIBITION is recorded as 15.5%.

In the case of `CSc1ccc(C)c(C(=O)N2CCCC(n3cncn3)C2)c1` (stereo not given), the INHIBITION was -10.1%.

In the case of `CCS(=O)(=O)c1ccc(N2CCC(NC(=O)CCC(C)C)CC2)cc1`, the INHIBITION was determined as 42.6%.

Turning to `Fc1cnc(N2CCN3C[C@H](Oc4cncnc4)C[C@H]3C2)nc1`, the INHIBITION amounted to 56.4%.

With `CC(=O)Nc1cc(Br)cnc1OCC(F)(F)F`, the INHIBITION is reported as 30.3%.

For the compound `Cn1nc(C(=O)NN2CCOCC2)c(Cl)c1C(F)(F)F`, the INHIBITION is -23%.

`O=C(NCc1ccco1)[C@H]1CC[C@@H]2[C@@H](CCN2C2CCC2)O1`: the INHIBITION was 27.6%.

On to `CNC(=O)c1cn2cc(-c3cccc(Cl)c3)n(CC=C(C)C)c(=O)c2n1`, for which the INHIBITION is 76.7%.

Regarding `CC(C)NC(=O)[C@@H]1CN(Cc2nccs2)C[C@H]2OCC[C@H]21`, the INHIBITION is reported as 71.1%.

On to `CCn1ccnc1CN1CCN(CCc2ccncc2)CC1C` (stereo not given), for which the INHIBITION is reported as 24.7%.

For `COc1ccc(CN2CCC(c3nnc(-c4scnc4C)o3)CC2)cc1`, the INHIBITION is reported as 54.5%.

`CCc1nnc(NC(=O)Cc2c(C)nc(C)[nH]c2=O)s1`: the INHIBITION is 13.75%.

As to `CCN1CCN(C2CCN(Cc3nc(-c4ccoc4)no3)CC2)C1=O`, the INHIBITION was determined as 26.3%.

Regarding `CN(Cc1cnn(C)c1)C(=O)NC1CCCC1`, the INHIBITION is reported as 8.38%.

For the compound `Cc1cnn(CC2CCN(CC(O)CN3CCC(C)CC3)CC2)c1` (stereo not given), the INHIBITION was 30.4%.

`N#Cc1cccc(CN2CCCC2c2ccc[nH]2)c1` (stereo not given): the INHIBITION was determined as 50.7%.

On to `CC(C)n1nc2c(cc1=O)CN(Cc1nc(-c3ccco3)no1)CC2`, for which the INHIBITION worked out at 54.4%.

For `CCc1ccc(CN(C)Cc2nc(COc3ccccc3)no2)nc1`, the INHIBITION was found to be 29.6%.

Regarding `O=C(NCCn1ccnc1)N1CCCC1c1ccncc1` (stereo not given), the INHIBITION came out at 31.9%.

Take `COC(=O)CCc1c(C)nc2cc(O)nn2c1C`: the INHIBITION worked out at 53.5%.

Take `O=C1OCCN1Cc1nc(C2(c3ccc(F)cc3)CCOC2)no1` (stereo not given): the INHIBITION was determined as -73.4%.

For the compound `Cn1cc(C(=O)NCc2cn3c(n2)CN(CC2CCOC2)CC3)cn1` (stereo not given), the INHIBITION was -11.6%.

As to `Cc1ccc(CN2CCC[C@]3(C(=O)O)CN(C)C[C@@H]3C2)s1`, the INHIBITION is 6.79%.

`CC(C)(C)c1cnc(CN(Cc2cccnc2)CC2CCCO2)o1` (stereo not given): the INHIBITION is recorded as 75.4%.

`Cc1cc(C)c2c(c1)C(NCc1c(C)nn(C)c1N(C)C)CCO2` (stereo not given): the INHIBITION was 16.515%.

Turning to `Cc1ccc(N2CCC3(CCN(C(=O)c4ccoc4)CC3)CC2)nn1`, the INHIBITION is given as -0.27%.

`N#CCCN(C(=O)CN1CCCC1Cc1ccccc1)c1ccccc1` (stereo not given): the INHIBITION is 38.5%.

For the compound `Cc1cc2c(=O)n3c(nc2s1)CCN(Cc1c[nH]cn1)CC3`, the INHIBITION is recorded as 23.2%.

As for `CCOCC1CN(C(=O)c2ccoc2)Cc2cnn(C)c21` (stereo not given), the INHIBITION is given as 15.6%.

Consider `C[C@@H]1C(=O)NC[C@H]2CN(Cc3ccc4c(c3)OCO4)C[C@H]21`, for which the INHIBITION came to 30.9%.

Turning to `Cc1cc(C(=O)N2CC[C@H](N3CCN(C)CC3)[C@H](CCCO)C2)n(C)n1`, the INHIBITION turned out to be -27.5%.

In the case of `Clc1ccc(Cc2nc(CNCCn3cccn3)cs2)cc1`, the INHIBITION is reported as 16.6%.

Turning to `CC1CCN(C(=O)C2CCN(c3ccc(Cl)cc3C#N)CC2)CC1`, the INHIBITION came out at 41%.

For `CC(=O)NCCC(Cc1ccccc1)c1ccco1` (stereo not given), the INHIBITION is reported as -24.6%.

Regarding `CCc1nc(C)c(CN2CCOC(Cc3cccc4ccccc34)C2)[nH]1` (stereo not given), the INHIBITION was 18.6%.

`CC(=O)Nc1nc(C2CCN(C(=O)c3ccncc3)CC2)cs1`: the INHIBITION is on record as -9.27%.

As to `Cc1c[nH]nc1C1CCN(C(=O)Cn2cccn2)C1` (stereo not given), the INHIBITION worked out at -9.32%.

`O=C1Nc2ccccc2CC12CCN(CCO)C2` (stereo not given): the INHIBITION is -36.2%.

In the case of `CC(C)c1nc(CN(C)C(=O)CNS(=O)(=O)c2cccs2)cs1`, the INHIBITION is on record as 26.6%.

`CC1CCCN(C(=O)Nc2ccc(F)c(C(N)=O)c2)C1` (stereo not given): the INHIBITION turned out to be 23.6%.

As for `COc1ccc(CNC(=O)NCc2nc(C)c(C)s2)cn1`, the INHIBITION is on record as 48.5%.

On to `CCCN(Cc1ccccc1O)S(=O)(=O)N(C)CC`, for which the INHIBITION is recorded as -58%.

`Cc1cc(C)n(CCN2CCOC(CNc3cccnn3)C2)n1` (stereo not given): the INHIBITION was -39.7%.

As for `COc1ccc(C(C)N2CCC(NS(C)(=O)=O)CC2)cc1Cl` (stereo not given), the INHIBITION was 57.3%.

For `CN(CC(=O)N1CCCC1c1ccccn1)Cc1ccccc1` (stereo not given), the INHIBITION is 26.6%.

Turning to `CCN1CCN(CCNC(=O)c2sc(C)nc2C)CC1`, the INHIBITION turned out to be 1.75%.

As to `NS(=O)(=O)CCCC(=O)N1CCC2(CC1)c1ccccc1CC2O` (stereo not given), the INHIBITION is -38.8%.

As to `CN1CC(=O)N(c2cccc(F)c2)CC12CCN(Cc1cncn1C)C2` (stereo not given), the INHIBITION was -15.7%.

Regarding `O=c1ccc2c(n1CCN1CCCC1)CCN(Cc1ccoc1)CC2`, the INHIBITION was determined as 8.47%.

`Cc1nnc(SCc2ccccn2)s1`: the INHIBITION was 44.1%.
